The values that follow come from PubChem BioAssay AID1851 (National Center for Advancing Translational Sciences (NCATS), 2009).

Molecules are shown by their SMILES. The campaign covered roughly 16,000 compounds. About 4,000 (25%) were called active. Roughly 26% stayed inconclusive and do not appear here. A selection follows. Values without a mark were called inactive. Calls follow the shape of the dose curve; as a rule, active = well fitted curve in the direction sought with a large enough effect; inconclusive = small, poorly fitted or top-dose-only effect, or effect the other way; inactive = no such curve, though single readings can be large or run the other way.
% is scaled to controls: 0 for no effect and ±100 for the full control effect.

This experiment deals with Cytochrome P450 2C9 (Homo sapiens) (UniProt P11712). Put plainly: Cytochrome panel assay with activity outcomes. To be noted: recombinant CYP, pro-luciferin dealkylation, luminescence, p450-cyp2c9; series mostly up to 57.1 µM.
Chain of Cytochrome P450 2C9 (Homo sapiens) (P11712 whole entry, looked up): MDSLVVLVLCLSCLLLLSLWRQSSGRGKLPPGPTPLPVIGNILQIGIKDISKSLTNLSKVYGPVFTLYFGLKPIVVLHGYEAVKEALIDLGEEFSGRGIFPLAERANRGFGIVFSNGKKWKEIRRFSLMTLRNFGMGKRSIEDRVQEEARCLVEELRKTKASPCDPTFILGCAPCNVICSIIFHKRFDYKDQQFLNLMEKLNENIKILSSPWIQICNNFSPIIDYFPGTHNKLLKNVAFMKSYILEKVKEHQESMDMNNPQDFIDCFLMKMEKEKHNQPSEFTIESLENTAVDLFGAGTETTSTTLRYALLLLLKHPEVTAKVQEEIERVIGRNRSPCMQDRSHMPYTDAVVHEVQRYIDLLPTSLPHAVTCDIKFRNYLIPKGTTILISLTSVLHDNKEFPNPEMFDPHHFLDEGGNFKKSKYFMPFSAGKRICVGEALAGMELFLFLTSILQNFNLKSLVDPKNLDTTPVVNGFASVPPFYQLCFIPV
One may read the AC50 as the concentration at which the activity in the assay is half-maximal. Consider `N=c1n(-c2ccccc2)c(O)cc(=O)n1-c1ccccc1`, for which the AC50 result is “inactive”.

Turning to `Cc1cccc(OCCSCc2nc3ccccc3[nH]2)c1`, the AC50 is 5.01 µM (active). The same measure, in the same setting: next, `O=S(=O)(c1ccccc1)N1CCC2(CC1)CN(Cc1ccccc1)C2`: “inactive”; `Cc1cccc(C(=O)NCN2CCN(c3ccccc3C#N)CC2)c1`: “inactive”.

Turning to `COc1ccccc1NC(=O)CN1CCN(C2c3ccccc3-c3ccccc32)CC1`, the AC50 was 0.794 µM (active).

As for `COC(=O)N1CCC[C@@]2(CCN(C(=O)Nc3ccccc3)C2)C1`, the AC50 result is “inactive”. Consider `O=S(=O)(c1cccc2nsnc12)N1CCCC1`, for which the AC50 is 3.55 µM (active).

As for `COc1ccccc1CNc1ncnc2ccc(-c3ccc(C(=O)N(C)C)cc3)cc12`, the activity, negative = inhibition was 0.573% [at 2.29 µM]. As for `CC(C)C12CN3CC(C(C)C)(CN(C1)C3c1ccco1)C2=O` (centres undefined), the AC50 entry was “inactive”. In the case of `O=C(c1sc2ccccc2c1Cl)N(Cc1ccccc1)C1CCS(=O)(=O)C1` (centres undefined), the AC50 was 3.98 µM (active). Turning to `CNc1ncnc2ccc(-c3ccccc3C#N)cc12`, the activity, negative = inhibition is -10.6% [at 2.29 µM]. Still for that read-out and setting: next, `Cc1cnc(CNc2ccnc(-c3ccccc3C(F)(F)F)n2)cn1`: 8.33% [at 2.29 µM].

As to `C=CCc1ccccc1OC[C@H](O)CNC(C)C`, the AC50 result is “inactive”. As for `c1ccc2cc(C3=NCCN3)ncc2c1`, the AC50 result was “inactive”. For `C=C(Br)CN(C)CC(=C)Br`, the activity, negative = inhibition is 2.22% [at 11.4 µM]. Turning to `Cc1c(Cl)cnc(NC(=O)COC(=O)CCS(=O)(=O)c2ccccc2)c1Cl`, the AC50 entry was “inactive”. In the case of `CSc1nsc(SC)c1NC(=O)OCc1ccccc1`, the AC50 was 10 µM (active). Regarding `O=C(CSc1nc2ccccc2c2ccccc12)c1ccccc1`, the activity, negative = inhibition is -1.33% [at 11.4 µM]. With `COc1ccc(N=C2S/C(=C\c3ccc(C)s3)C(=O)N2CC(C)C)cc1`, the AC50 was 7.08 µM (active).

For `CCOC(=O)N/N=C1/C[C@@H](O)[C@@H](O)[C@@H]2[C@@H]3C(=O)N(c4cccc(Oc5ccccc5)c4)C(=O)[C@H]3CC[C@H]12`, the activity, negative = inhibition is 7.2% [at 11.4 µM]. Regarding `CC(C)NC[C@@H](O)COc1ccc(COCCOC(C)C)cc1`, the AC50 result was “inactive”.

With `Cc1ccc(S(=O)(=O)/N=C(/Nc2c(C)n(C)n(-c3ccccc3)c2=O)c2ccc(Cl)cc2)cc1`, the AC50 is 11.2 µM (active). As to `CC1=C(C(=O)OCc2ccccc2)C(c2ccc3ccccc3c2)NC(=O)N1CCCCCC(=O)O` (centres undefined), the AC50 was 7.94 µM (active). Regarding `CCO/C([O-])=N/c1c[n+](N2CCOCC2)no1`, the AC50 entry is “inactive”. For `O=C1CC(c2cccc(F)c2)SC(N(c2ccccc2)c2ccccc2)=N1` (centres undefined), the AC50 was 10 µM (active).

For `Cc1cc(C)c[n+](CC(=O)c2cc3ccccc3oc2=O)c1`, the AC50 entry is “inactive”.

As for `COCCNc1ncnc2ccc(-c3ccccc3C(F)(F)F)cc12`, the activity, negative = inhibition is 11% [at 2.29 µM]. On to `Cc1cnc(CNc2nc(-c3ccc(N(C)C)cc3)nc3ccccc23)cn1`, for which the activity, negative = inhibition is -14.7% [at 2.29 µM]. On to `N=C(N)SCCc1ccncc1`, for which the activity, negative = inhibition was 6.27% [at 11.4 µM].

For `O=C(O)Cc1cc(Cl)ccc1O`, the activity, negative = inhibition is 12.8% [at 11.4 µM]. Consider `Cn1c(=O)c2[nH]c(-c3ccc(S(=O)(=O)O)cc3)nc2n(C)c1=O`, for which the AC50 result is “inactive”. Still for that read-out and setting: next, `COc1ccc(-c2ccc(/C=C3\C(=O)N(c4ccccc4)N=C3c3ccccc3)o2)c([N+](=O)[O-])c1`: 2.51 µM (active); `O=[N+]([O-])c1cccc(-c2nc(-c3ccccc3)c(-c3cccs3)[nH]2)c1`: “inactive”. With `CC(=O)COC(=O)CCc1nc2ccccc2[nH]c1=O`, the AC50 entry was “inactive”. As for `Cc1ccccc1C(=O)N/N=C/c1ccncc1`, the AC50 was 12.6 µM (active).

Consider `Cc1cccc(NC(=O)c2ccc([N+](=O)[O-])o2)n1`, for which the AC50 entry is “inactive”.

On to `O=C(Nc1ccc2c(c1)nc1n2CCN(C2CCCCC2)C1)NC1CCCCC1`, for which the AC50 was 14.1 µM (active). On the same count and under the same terms, to `CC(SCc1cn2cc(Cl)ccc2n1)C(=O)O` (centres undefined) belongs “inactive”. Consider `O=c1[nH]cc(CS(=O)(=O)Cc2c[nH]c(=O)[nH]c2=O)c(=O)[nH]1`, for which the activity, negative = inhibition was -2.59% [at 11.4 µM]. On to `CN(Cc1ccco1)c1ccnc(-c2ccccc2C(F)(F)F)n1`, for which the activity, negative = inhibition was -4.94% [at 2.29 µM]. Consider `CCOC(=O)c1cc(CC)sc1NC(=O)C(c1ccccc1)c1ccccc1`, for which the concentration at half-maximal activity (AC50) was 6.31 µM (active).

As for `CCNc1ncc2nc(-c3ccc(F)cc3)c(=O)n(-c3ccccc3)c2n1`, the AC50 entry is “inactive”. As to `COc1ccc2nc(NCN3C(=O)c4ccccc4C3=O)sc2c1`, the activity, negative = inhibition was -14.8% [at 11.4 µM]. In the case of `COc1cccc(NC(=S)NNC(=O)C(C)n2nc(C)c([N+](=O)[O-])c2C)c1` (centres undefined), the AC50 is 5.01 µM (active). Consider `O=C1C=C(N2CCN(c3ccccn3)CC2)C(=O)c2c(O)ccc(O)c21`, for which the activity, negative = inhibition was -10.2% [at 11.4 µM]. For `CCCc1ccc(Oc2cc(C)nc(N3CCOCC3)n2)cc1`, the AC50 was 25.1 µM (active). The same measure, in the same setting: next, `COc1ccc(C2c3c(ncn(CCN4CCOCC4)c3=N)Oc3ccc4ccccc4c32)cc1OC` (centres undefined): 8.91 µM (active). Turning to `CN(C)Cc1ccccc1-c1cc(NCc2cccs2)ncn1`, the activity, negative = inhibition is 12.8% [at 2.29 µM]. Turning to `O=C(CSc1nnc(-c2ccncc2)n1Cc1ccccc1)Nc1nccs1`, the AC50 was 10 µM (active). `O=S(=O)(c1cccc(C(F)(F)F)c1)N1CCC(c2cc(-c3cccc4ccccc34)n[nH]2)CC1`: the AC50 entry was “inactive”. Same read-out and setting: next, `N#CCCn1c(=O)c(CCc2ccccc2)nc2cnc(OCc3ccccc3)nc21`: 15.8 µM (active); `CCCCN(C)CCCNC(=O)c1ccc(N2CCCC2=O)cc1`: “inactive”. `N#CC(C#N)=CNCCN1CCN(C=C(C#N)C#N)CC1`: the activity, negative = inhibition was 5.25% [at 11.4 µM]. As to `O=C1Cc2c([nH]c3ccc(Br)cc23)-c2ccccc2N1`, the AC50 result is “inactive”.

Turning to `O=C(O)c1ccccc1N/N=C\c1ccnc2ccccc12`, the AC50 result is “inactive”. As for `COCCCNC(=O)C1CC(=O)N(CCc2ccc(OC)c(OC)c2)C1` (centres undefined), the AC50 result is “inactive”. Regarding `COCCn1c(=O)cnc2cnc(Oc3cccc(Cl)c3)nc21`, the AC50 was 15.8 µM (active). Still for that read-out and setting: to `NC1(C(=O)O)C[C@@H](C(=O)O)[C@H](C(=O)O)C1` belongs “inactive”. For `S=C(S)N1CCCC1`, the AC50 is 2 µM (active).
